NPSR antag: antagonists of human neuropeptide S receptor cAMP signaling; Q6W5P4; CHO-NPSR cells, cAMP TR-FRET, antagonist mode; Potency, µM (highest dose often 38.3 µM), for inactives: top-dose activity change, negative = inhibition, most hits filed as inhibitors; 220,000 tested, 1% active; AID 1461; note: nearly all actives have a fitted effect of over 50% in size
Target sequence (Q6W5P4 whole entry, looked up): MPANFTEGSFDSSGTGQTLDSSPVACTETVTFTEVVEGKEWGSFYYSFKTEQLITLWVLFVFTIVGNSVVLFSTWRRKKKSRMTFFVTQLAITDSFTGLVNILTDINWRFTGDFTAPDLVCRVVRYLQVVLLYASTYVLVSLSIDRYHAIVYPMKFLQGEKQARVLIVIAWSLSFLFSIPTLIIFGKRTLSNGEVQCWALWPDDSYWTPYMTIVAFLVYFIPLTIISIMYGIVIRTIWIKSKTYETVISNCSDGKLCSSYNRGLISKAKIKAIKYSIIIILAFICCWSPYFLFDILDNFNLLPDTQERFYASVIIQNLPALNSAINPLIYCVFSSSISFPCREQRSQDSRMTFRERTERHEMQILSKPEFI
VP16 counter: Gal4-VP16 reporter inhibition counter-screen; 310,000 tested, 3.5% active; Drosophila S2 Gal4-VP16 UAS-luciferase, luminescence, 20 h; Potency, µM (top dose mostly 53.6 µM), without a hit: at the top dose activity, negative = inhibition, usual class: inhibitors; AID 2546;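 note: Gal4-VP16 expression switched on by copper sulfate through the metallothionein promoter; nearly all actives have a fitted effect of over 50% in size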
RORg inh: inhibitors of mouse ROR gamma transcriptional activity; P51450; Drosophila S2 Gal4-RORgamma UAS-luciferase reporter, 20 h; Potency, µM (top dose mostly 53.6 µM), inactives show at the highest dose activity change, negative = inhibition, most hits filed as inhibitors; 310,000 tested, 5.4% active; AID 2551; note: nearly all actives have a fitted effect of over 60% in size
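Drosophila S2 cells stably expressing Gal4-DBD/mouse RORγ fusion under metallothionein promoter plus UAS-luciferase; compound 1 h, then 700 uM CuSO4 induction for 20 h at ambient temperature; inhibition read as reduced luminescence.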
B2AR arrestin: agonists driving beta-arrestin recruitment to human beta2-adrenergic receptor | beta-arrestin recruitment to beta2AR, cell-based reporter | Potency, µM (top dose mostly 46.1 µM), for the others: top-dose activation, hits mostly activators | 330,000 tested, 0.02% active;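 note: 0% = DMSO controls and full agonism = EC100 isoproterenol or metaproterenol; nearly all actives have a fitted effect of over 65% in size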
* hit, by the source's call; ? = inconclusive; / = no result given; ! = repeats disagree; [ ] = remark or other dose. An excerpt weighted towards active compounds, which were near 5.7% of everything screened. Calls come from the whole dose curve; as a rule, active = well fitted curve in the direction sought with a large enough effect; inconclusive = small, poorly fitted or top-dose-only effect, or another doubt; inactive = no such curve, though single readings can be large; an effect the other way counts as inactive or inconclusive. Unless noted, % is set by controls: 0 for no effect and ±100 for the full control effect; potency is the fitted concentration of half-maximal effect.

SMILES	NPSR antag	VP16 counter	RORg inh	B2AR arrestin
C[C@H]1CCC[C@H](O)CCCCCc2cc(O)cc(O)c2C(=O)O1	-11%[46.1 µM]	?	?	0%
CN(C)C(=Nc1ccccc1)P(=S)(N(C)C)N(C)C	-3%	-6%	10µM*	0%
COc1ccc(CN2CC=C(c3ccc(F)cc3)CC2)cc1Br	/	-16%	-3%	9%
CCC(COC(=O)NC)NC(=O)Oc1cccc(C)c1 (centres undefined)	-5%[46.1 µM]	-5%	0%	0%
N#CC(C#N)=C(C#N)c1ccc(Nc2ccccc2)cc1	/	14µM*	?	0%
CCOP(=S)(OCC)Oc1ccc([N+](=O)[O-])cc1	/	3%	-3%	/
CCNC(=O)CCSc1nc2cc(Cl)ccc2o1	-1%[46.1 µM]	?	16%	-1%
O=[N+]([O-])c1c(Cl)c(Cl)cc(Cl)c1Cl	/	5%	3%	/
CCn1c(O)c(C=Nc2ccc(S(N)(=O)=O)cc2)c(=O)n(CC)c1=S	-37%	-27%	-27%	-1%
CCCCn1c(=O)c(C(=O)NCc2ccccc2Cl)c(O)c2ccccc21	/	1%	16µM*	0%
Cc1ccc(N2C(=O)NC(=O)/C(=C\C=C\c3ccco3)C2=O)cc1C	13µM*	7.1µM*	13µM*	3%
O=C(c1cccc(C(F)(F)F)c1)C1CCCN(Cc2ncc[nH]2)C1 (centres undefined)	7%	16µM*	18%	0%
Cc1c(C=C2C(=O)N(C)C(=S)N(C)C2=O)c2ccccc2n1CC(=O)NCC1CCCO1 (centres undefined)	/	2%	-26%	0%
CNC(=O)Oc1cccc(-c2cn3cc(Cl)ccc3n2)c1	1%	5µM*	-40%	-1%
CCN(CC)c1ccc(CN2CC=C(c3ccc(F)cc3)CC2)cc1	10µM*	-6%	-13%	-1%
CC1(C)N(O)C2CCCCC2N1O (centres undefined)	10%[46.1 µM]	?	16µM*	0%
CCCCC(CC)COC(=O)c1ccc(C(=O)OCC(CC)CCCC)c(C(=O)OCC(CC)CCCC)c1 (centres undefined)	/	-16%	1%	/
Clc1ccc(C(c2ccc(Cl)cc2)C(Cl)Cl)cc1	/	1%	35%	/
C=C1C(=O)O[C@@H]2C[C@@H](C)[C@@H]3C4OC4C(=O)[C@@]3(C)[C@@H](O)[C@H]12 (some centres undefined)	-21%	4µM*	2.8µM*	-1%
COC(=O)C(O)(c1ccc(N=Cc2ccccc2O)c(C)c1)C(F)(F)F (centres undefined)	19%	0%	-7%	-2%
CCOc1ccc2cc(C#N)c(=O)oc2c1	/	-3%	7%	/
C[C@H](N)Cc1c[nH]c2ccc(OCc3cccs3)cc12	/	3%	0%	/
N#CC(C#N)=NNc1ccc(S(N)(=O)=O)cc1	-25%	-8%	7%	-1%
CCCCC/C=C\C/C=C\C/C=C\C/C=C\CCCC(=O)NCCO	/	-1%	38%	/
COC(=O)C1C(c2ccccc2)C2C(=O)c3c(OC)cc(OC)cc3O[C@@]12c1ccc(OC)cc1 (some centres undefined)	/	-10%[10 µM]	4%[10 µM]	/
SMILES	NPSR antag	VP16 counter	RORg inh	B2AR arrestin
O=Cc1ccc2c(c1)OCO2	/	6%	0%	/
O=[N+]([O-])c1ccc(O)c([N+](=O)[O-])c1	/	22µM*	?	/
Cc1ccc(N2C(=O)NC(=O)/C(=C\C=C\c3ccco3)C2=O)cc1	?	5.6µM*	?	-1%
COC(=O)[C@@H]1[C@@H](O)[C@@]2(O)c3c(OC)cc(OC)cc3O[C@@]2(c2ccc(OC)cc2)[C@H]1c1ccccc1	/	0.1µM*	0.4µM*	/
c1ccc(Nc2ccc(Nc3ccccc3)cc2)cc1	/	-21%	22%	0%
COc1ccc(-n2nc(C(=O)NCC(=O)N3CCC4(CC3)OCCO4)c3ccccc3c2=O)cc1OC	/	?	16µM*	0%
O=C1NC(=O)N(c2ccccc2)C(=O)/C1=C/C=C/c1ccco1	?	?	?	6%
Clc1cccc(/C=N\Nc2nccs2)c1	16%[46.1 µM]	?	11µM*	-1%
COc1ccc(C(=O)O/N=C(/C(N)=O)P(=O)(OC(C)C)OC(C)C)cc1	0%[7.67 µM]	7.9µM*	16µM*	3%
CCCCCCn1c(=O)c(C(=O)Nc2ncccc2C)c(O)c2ccccc21	/	7.9µM*	14µM*	-1%
Nn1cnnc1	/	5%	-6%	/
Clc1ccc(C(c2ccc(Cl)cc2)n2cc[n+](CC(OCc3ccc(Cl)cc3Cl)c3ccc(Cl)cc3Cl)c2)cc1 (centres undefined)	13µM*	11µM*	?	0%
CC(=NCCO)c1c(O)n(C2CCCCC2)c(=O)[nH]c1=O	9%[46.1 µM]	-17%	18%	0%
Oc1c(Cl)cccc1Cl	/	6%	-2%	/
COc1cccc([C@@]2(O)CCCCC2CN(C)C)c1 (some centres undefined)	/	-2%	-3%	/
CC1OC(=O)C(C(C)C)NC(=O)C(C(C)C)OC(=O)C(C(C)C)NC(=O)C(C)OC(=O)C(C(C)C)NC(=O)C(C(C)C)OC(=O)C(C(C)C)NC(=O)C(C)OC(=O)C(C(C)C)NC(=O)C(C(C)C)OC(=O)C(C(C)C)NC1=O (centres undefined)	/	0.56µM*	0.25µM*	/
CC(=O)OCC(N)C(=O)c1ccccc1 (centres undefined)	/	2%	7%	/
O=C(Nc1nnc(-c2ccco2)o1)c1cccc2ccccc12	20%	-98%	0.032µM*	0%
CCC(CO)NC(=O)C1C=C2c3cccc4[nH]cc(c34)CC2N(C)C1 (centres undefined)	5%	-2%	-3%	0%
CCn1nc(-c2ccccc2)nc2c(=O)n(C)c(=O)nc1-2	4µM*	1.3µM*	0.89µM*	0%
Cc1ncc2n1-c1ccc(Cl)cc1C(c1ccccc1F)=NC2O (centres undefined)	/	7%	-44%	/
CN1C(=O)NC(=O)/C(=C\C=C\c2ccccc2[N+](=O)[O-])C1=O	10µM*	?	10µM*	6%
CCCCCCCCCCCCCCC[C@@H](O)[C@@H](N)COP(=O)(O)O	/	4%	-1%	/
CCC(=Nc1ccc(OC)cc1OC)c1c(O)n(C2CCCCC2)c(=O)[nH]c1=O	?	6.3µM*	?	0%
NS(=O)(=O)c1ccc(N=Cc2c(O)n(C3CCCCC3)c(=O)n(C3CCCCC3)c2=O)cc1	10µM*	-11%	-10%	0%
SMILES	NPSR antag	VP16 counter	RORg inh	B2AR arrestin
O=C1CC[C@@]2(O)C3Cc4ccc(O)c5c4C2(CCN3CC2CC2)[C@H]1O5 (some centres undefined)	-10%[46.1 µM]	2%	15%[10 µM]	/
CN(C)C(CSC(N)=O)CSC(N)=O	/	2%	34%	/
COc1c(C)cc(C(=O)C2CCCN(Cc3cnc(C)s3)C2)cc1C (centres undefined)	24%	6%	30%	0%
CNC(=O)O/N=C/C(C)(C)S(C)=O (centres undefined)	/	0%	3%	/
Cc1ccc2c(c1)[C@@H]1CN(C)CC[C@H]1N2	/	-1%	-1%	/
CNc1cc(Cl)c2nonc2c1[N+](=O)[O-]	10µM*	3.5µM*	1µM*	0%
C/C(=N\NC(=O)c1ccccc1O)c1c(O)n(Cc2ccccc2)c(=O)[nH]c1=O	15%	-16%	16µM*	0%

Assay outcomes deposited in PubChem BioAssay by National Center for Advancing Translational Sciences (NCATS).
